Source: PubChem BioAssay
IDE exosite inh = exo-site inhibitors of human insulin-degrading enzyme. purified IDE, FL-6b probe fluorescence polarization; stronger effect = lower value. 6.3% of 17,000 active. z-score at 20 µM. P14735. AID 1259349;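 active means z-score of -3 or lower, meaning strong loss of probe binding signal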;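 further: His-tagged human IDE residues 42-1019 made in E. coli with 30 nM FL-6b probe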
Target sequence (P14735 42-1019 limits assumed): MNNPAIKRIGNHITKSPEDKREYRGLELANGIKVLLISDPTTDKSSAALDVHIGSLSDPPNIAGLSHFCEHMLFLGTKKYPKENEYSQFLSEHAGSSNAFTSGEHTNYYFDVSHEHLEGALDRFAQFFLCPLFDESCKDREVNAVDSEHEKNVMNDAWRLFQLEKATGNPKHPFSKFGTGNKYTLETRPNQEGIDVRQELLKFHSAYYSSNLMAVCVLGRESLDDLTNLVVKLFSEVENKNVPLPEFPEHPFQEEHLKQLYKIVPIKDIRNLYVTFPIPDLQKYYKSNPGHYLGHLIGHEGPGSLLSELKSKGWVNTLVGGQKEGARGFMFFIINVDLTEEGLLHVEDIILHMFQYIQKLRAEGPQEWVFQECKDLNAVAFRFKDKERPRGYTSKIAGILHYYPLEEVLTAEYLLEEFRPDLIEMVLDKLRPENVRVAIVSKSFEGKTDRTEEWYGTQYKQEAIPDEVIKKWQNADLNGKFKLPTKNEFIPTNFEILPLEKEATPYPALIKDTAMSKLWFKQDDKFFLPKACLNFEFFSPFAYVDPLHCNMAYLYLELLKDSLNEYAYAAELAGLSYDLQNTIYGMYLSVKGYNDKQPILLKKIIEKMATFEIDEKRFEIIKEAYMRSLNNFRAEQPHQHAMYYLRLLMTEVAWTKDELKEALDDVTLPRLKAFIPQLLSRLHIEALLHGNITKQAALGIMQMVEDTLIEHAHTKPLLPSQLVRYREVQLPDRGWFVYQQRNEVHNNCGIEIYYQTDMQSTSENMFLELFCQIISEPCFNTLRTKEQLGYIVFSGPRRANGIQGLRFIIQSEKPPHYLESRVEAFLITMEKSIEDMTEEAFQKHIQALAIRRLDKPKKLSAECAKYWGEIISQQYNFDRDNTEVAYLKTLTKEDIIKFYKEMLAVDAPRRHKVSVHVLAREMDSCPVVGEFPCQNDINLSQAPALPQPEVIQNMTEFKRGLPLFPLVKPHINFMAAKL
* marks the source's active call; other numbers are inactive results; ! = not active in a repeat. Shown is part of a subset that was picked to be rich in hits.

SMILES | IDE exosite inh
C[C@@H](NC(=O)C[C@@H]1CC[C@@H]2[C@H](COC[C@H](O)CN2C(=O)Nc2cccc(Cl)c2)O1)c1ccccc1 | 0.131
OC[C@H]1[C@H](c2ccc(-c3ccccc3)cc2)[C@@H]2CN(Cc3cncnc3)CCCCN12 | 0.387
COc1ccc(-c2ccc([C@@H]3[C@@H](CO)N4C(=O)CN(C(=O)Cc5ccccn5)C[C@H]34)cc2)cc1 | 1.13
COc1ccc(-c2ccc([C@@H]3[C@@H](CO)N4C(=O)CN(C(=O)C5CCOCC5)C[C@H]34)cc2)cc1 | 1.63
CCCNC(=O)N1[C@H](CO)[C@@H](c2ccccc2-c2ccc(C)cc2)[C@@H]1C#N | 1.19
O=C(CC1CC1)N1CC(=O)N2[C@H](C1)[C@@H](c1ccc(C#Cc3ccc(F)cc3)cc1)[C@@H]2CO | 0.153
O=C(Nc1ccc(F)cc1)N1CC(=O)N2[C@@H](CO)[C@@H](c3ccc(-c4ccccc4)cc3)[C@@H]2C1 | -0.633
CCCNC(=O)N(C)C[C@@H]1Oc2cc(C#C[C@@H](C)O)ccc2S(=O)(=O)N([C@@H](C)CO)C[C@H]1C | -0.0982
Cc1ccccc1-c1ccc([C@@H]2[C@@H](CO)N3CCCCN(C(=O)CN4CCOCC4)C[C@@H]23)cc1 | -8*
C[C@@H]1CC(=O)NCC/C=C\C[C@@H](c2cccc(Cl)c2)NC1=O | 0.37
COc1cccc(-c2ccc(C3[C@@H]4CN(C(=O)Cc5ccncc5)C[C@H]3N4)cc2)c1 (stereo partly drawn) | -0.543
COCC#Cc1ccc([C@@H]2[C@@H](CO)N3C(=O)CN(C(=O)c4cccnc4)C[C@H]23)cc1 | 4.01
C[C@H]1CC=CC[C@@H](c2ccc3c(c2)OCO3)NC(=O)[C@H](C)N(C)C(=O)c2ccccc2O1 (mixture of isomers) | -0.388
COc1ccc(C#Cc2ccc([C@@H]3[C@@H](CO)N4CCCCN(C(=O)Nc5ccccc5F)C[C@@H]34)cc2)cc1 | 0.142
O=C(c1cccnc1)N1CCCCN2[C@H](C1)[C@H](c1ccc(C#Cc3cccnc3)cc1)[C@@H]2CO | -1.5
O=C(c1ccccc1)N1CC(=O)N2[C@H](CO)[C@H](c3ccc(/C=C/c4ccccc4)cc3)[C@@H]2C1 | -2.8
O=C(C1CC1)N1CC(=O)N2[C@H](C1)[C@H](c1ccc(C#Cc3cccc(F)c3)cc1)[C@@H]2CO | -6.09*
CC(=O)N1CC(=O)N2[C@H](CO)[C@@H](c3ccc(-c4ccc(C#N)cc4)cc3)[C@H]2C1 | -0.308
Cc1noc(C)c1NC(=O)N(C)C[C@H]1OCc2ccccc2-c2c(n(C)c3ccccc23)C(=O)N([C@H](C)CO)C[C@H]1C | -0.0373
O=C(c1cnccn1)N1CC(=O)N2[C@H](C1)[C@@H](c1ccc(-c3cccc(F)c3)cc1)[C@@H]2CO | -3.97*
O=C(C1CC1)N1CC(=O)N2[C@H](CO)[C@H](c3ccc(C#Cc4cccc(F)c4)cc3)[C@@H]2C1 | -4.18*
O=C(CC1CC1)N1CC(=O)N2[C@H](C1)[C@@H](c1ccc(C#Cc3ccccc3)cc1)[C@@H]2CO | -8.5*
CCCNC(=O)C[C@H]1CC[C@@H]2[C@H](COC[C@@H](O)CN2Cc2ccncc2)O1 | -0.149
C[C@@H]1CC=CCCNC(=O)[C@@H](Cc2ccccc2)N(C)C(=O)c2ccccc2O1 (mixture of isomers) | 1.61
CC(C)NC(=O)N1CC(=O)N2[C@@H](CO)[C@H](c3ccc(/C=C/c4ccccc4)cc3)[C@@H]2C1 | -3.36*
SMILES | IDE exosite inh
COC(=O)C[C@H]1CC[C@H]2[C@@H](COc3ccc(NC(=O)Nc4cccc(C#N)c4)cc3C(=O)N2C)O1 | -0.325
CC(C)C#Cc1ccc([C@@H]2[C@H](C#N)N(C(=O)C3CC3)[C@H]2CO)cc1 | 3.15
COc1cccc(-c2ccc([C@H]3[C@@H](CO)N4C(=O)CN(C(=O)C5CCC5)C[C@@H]34)cc2)c1 | -6.99*
Cc1cccc(-c2ccc([C@@H]3[C@@H](CO)N4C(=O)CN(C(=O)NC5CCCCC5)C[C@H]34)cc2)c1 | -11.5*
N#C[C@H]1[C@H](c2ccc(-c3cccc(F)c3)cc2)[C@@H](CO)N1C(=O)c1cccnc1 | 1.34
C/C=C/c1ccc([C@H]2[C@H](CO)N3C(=O)CN(C(=O)c4ccc(F)cc4)C[C@@H]23)cc1 | 2.38
O=C(NC1CCCC1)N1CC(=O)N2[C@H](CO)[C@H](c3ccc(-c4ccccc4)cc3)[C@@H]2C1 | -5.7*
CCC(=O)N1[C@H](CO)[C@H](c2ccc(-c3cccc(OC)c3)cc2)[C@@H]1CNC(C)=O | -0.97
CC(C)CC#Cc1ccc([C@H]2[C@@H](CO)N3C(=O)CN(C(=O)c4cnccn4)C[C@@H]23)cc1 | 1.63
O=C(Cc1cccnc1)N1CC(=O)N2[C@@H](CO)[C@H](c3ccc(C4=CCCC4)cc3)[C@@H]2C1 | 0.999
O=C(Nc1ccc(F)cc1)N1CC(=O)N2[C@H](CO)[C@H](c3ccc(C#Cc4ccccc4)cc3)[C@@H]2C1 | -0.568
CS(=O)(=O)N1CCCCN2[C@H](CO)[C@@H](c3ccc(C4=CCCC4)cc3)[C@H]2C1 | 5.12
O=C(c1ccccn1)N1CC(=O)N2[C@H](C1)[C@@H](c1ccc(C#CCc3ccccc3)cc1)[C@@H]2CO | 0.383
CN(C)CC(=O)N[C@H]1C=C[C@H](CC(=O)NCc2ccc(Cl)cc2)O[C@@H]1CO | 3.4
C[C@@H]1CN([C@@H](C)CO)C(=O)c2cc(-c3ccc(F)cc3)cnc2O[C@H]1CN(C)S(C)(=O)=O | 0.988
O=C(Nc1cccc(F)c1)N1CC(=O)N2[C@H](CO)[C@H](c3ccc(-c4ccccc4)cc3)[C@H]2C1 | -0.448
CCC(=O)N1CC(=O)N2[C@H](CO)[C@@H](c3ccc(C#Cc4cccc(F)c4)cc3)[C@H]2C1 | 2.61
O=C(C1CCOCC1)N1CC(=O)N2[C@H](CO)[C@H](c3ccc(/C=C/c4ccccc4)cc3)[C@@H]2C1 | -4.81*
O=C(C1CC1)N1CC(=O)N2[C@H](CO)[C@@H](c3ccc(C#CCc4ccccc4)cc3)[C@@H]2C1 | 0.353
Cn1cnc(S(=O)(=O)N[C@@H]2CC[C@H](CC(=O)NCC3CCCCC3)O[C@H]2CO)c1 | -1.1
CC(C)CC#Cc1ccc([C@H]2[C@H](CO)N3C(=O)CN(C(=O)c4cccc(F)c4)C[C@@H]23)cc1 | -0.253
COc1cccc(C#Cc2ccc([C@H]3[C@@H](CO)N(C(=O)C4CCC4)[C@H]3C#N)cc2)c1 | 3.55
C/C=C/c1ccc([C@H]2[C@H]3CN(C(=O)c4ccncc4)CC(=O)N3[C@H]2CO)cc1 | 0.604
COc1ccc(C(=O)Nc2ccc3c(c2)C(=O)N(C)[C@H]2CC[C@H](CC(=O)NCC4CC4)O[C@H]2CO3)cc1 | -3.58*
C/C=C/c1ccc([C@H]2[C@@H](CO)N[C@@H]2CNC(=O)C2CCCCC2)cc1 | 3.86
SMILES | IDE exosite inh
COc1ccccc1CNC(=O)C[C@@H]1CC[C@@H]2[C@H](COC[C@H](O)CN2Cc2ccc3c(c2)OCO3)O1 | -1.13
CCC(=O)N1CC(=O)N2[C@H](CO)[C@@H](c3ccc(C#Cc4cccnc4)cc3)[C@@H]2C1 | -0.307
N#C[C@@H]1[C@@H](c2ccc(/C=C/c3ccccc3)cc2)[C@@H](CO)N1C(=O)C1CCCCC1 | -1.28
CCC(=O)N1CC(=O)N2[C@@H](CO)[C@H](c3ccc(-c4ccc(C#N)cc4)cc3)[C@@H]2C1 | -0.86
O=C(Nc1cccc(F)c1)N1C[C@@H]2[C@H](c3ccccc31)[C@@H](CO)N2C(=O)Cc1ccccn1 | 0.353
COc1ccc(S(=O)(=O)N(C)C[C@H]2Oc3c(cccc3N(C)C)C(=O)N([C@@H](C)CO)C[C@H]2C)cc1 | 0.469
O=C(C1CCCCC1)N1CC(=O)N2[C@@H](CO)[C@@H](c3ccc(Br)cc3)[C@@H]2C1 | 1.93
